Measurements taken from PubChem BioAssay (NCATS).
Values joined by “and” are separate entries in the source; they are usually repeats but may differ in a detail not shown here. Equal values may be shown once. Records with an inconclusive call do not appear. Where a structure was tested more than once in an assay, its records may differ in their call. Active and inactive are the calls of the source. Calls come from the whole dose curve; as a rule, active = well fitted inhibition curve with a large enough effect; inconclusive = small, poorly fitted or top-dose-only effect; inactive = flat fitted curve, though single readings scatter.

Assays:
[1] = tested on: CRL-7250; assay: Cytotoxic Profiling of Annotated Libraries Using Quantitative High-Throughput Screening (AID 1296008); settings: Five cell lines viability, CellTiter-Glo ATP luminescence, 48-72 h; max response: active compounds read low
Procedure, shortened: (§1)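 Compounds were pin-transferred onto cells and incubated 48 or 72 hr at 37 degree Celsius, 95% humidity. CellTiter-Glo was added, plates sat 10 min at room temperature, then ATP-coupled luminescence was imaged as the viability read-out.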

[2] = tested on: HEK293; assay: as above; settings: Five cell lines viability, CellTiter-Glo ATP luminescence, 48-72 h; max response: active compounds read low
Procedure, shortened: as §1

[3] = tested on: HaCat; assay: as above; settings: Five cell lines viability, CellTiter-Glo ATP luminescence, 48-72 h; max response: active compounds read low
Procedure, shortened: as §1

[4] = tested on: KB-3-1; assay: as above; settings: Five cell lines viability, CellTiter-Glo ATP luminescence, 48-72 h; max response: active compounds read low
Procedure, shortened: as §1

[5] = tested on: NIH3T3; assay: as above; settings: Five cell lines viability, CellTiter-Glo ATP luminescence, 48-72 h; max response: active compounds read low
Procedure, shortened: as §1

[6] = tested on: HEK293T; assay: qHTS assay to identify novel small-molecules to repurpose for Merkel cell carcinoma treatment (AID 1296009); settings: MCC and control cell lines, CellTiter-Glo viability, 72 h; at 44.8 µM (top of the series) unless noted
Procedure, shortened: (§2)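 Cells exposed to NPC (8-point) and MIPE (11-point) compound dilutions for 72 hr at 37 degree celsius; viability read by CellTiter-Glo luminescence, normalized to no-cell and DMSO in-plate controls.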

[7] = tested on: MKL-2; assay: as above; settings: MCC and control cell lines, CellTiter-Glo viability, 72 h; series mostly up to 46 µM
Procedure, shortened: as §2

[8] = tested on: NIH3T3; assay: as above; settings: MCC and control cell lines, CellTiter-Glo viability, 72 h; at 44.8 µM (top of the series) unless noted
Procedure, shortened: as §2

[9] = tested on: HACAT; assay: as above; settings: MCC and control cell lines, CellTiter-Glo viability, 72 h; series mostly up to 44.8 µM
Procedure, shortened: as §2

[10] = tested on: MCC-13; assay: as above; settings: MCC and control cell lines, CellTiter-Glo viability, 72 h; series mostly up to 46 µM
Procedure, shortened: as §2

[11] = tested on: MCC-26; assay: as above; settings: MCC and control cell lines, CellTiter-Glo viability, 72 h; series mostly up to 46 µM
Procedure, shortened: as §2

[12] = tested on: MKL-1; assay: as above; settings: MCC and control cell lines, CellTiter-Glo viability, 72 h; series mostly up to 46 µM
Procedure, shortened: as §2
% is set by controls: 0 for no effect and ±100 for the full control effect; potency is the fitted concentration of half-maximal effect.
Note: nearly all actives have a fitted effect of over 60% in size.

CNC(=O)c1ccc(N2C(=S)N(c3cnc(C#N)c(C(F)(F)F)c3)C(=O)C23CCC3)cc1F
active: Potency [7] 26.4 µM
inactive: max response [1] -2.94% | outcome [1] | outcome [2] | max response [3] -2.38% and -0.362% | max response [4] -8.3% | outcome [4] | max response [5] 0.376% | outcome [5] | outcome [6] | outcome [8]

Cc1c(C)n(Cc2ccc(-c3ccccc3C(=O)O)cc2)c2ccc(C(=O)N[C@@H](C)c3ccc([N+](=O)[O-])cc3)cc12
active: Potency [12] 0.372 µM | Potency [7] 0.332 µM
inactive: max response [1] 0.704% | outcome [1] | max response [2] -2.51% | outcome [2] | max response [3] -4.97% | outcome [3] | max response [4] 0.427% and 0.798% | max response [5] -3.87% and -3.64% | Potency [9] | outcome [6] | Potency [10] | Potency [11]

Cc1ccc2nc(NC(=O)CSc3nc4c(c(=O)n3-c3ccccc3)SCC4)sc2c1
inactive: max response [1] 3.83% | outcome [2] | max response [3] 3.94% | max response [4] -10.5% | max response [5] -19.8% | outcome [6] | Potency [10] | Potency [11] | Potency [12] | Potency [7]
active: Potency [1] 13.2 µM | Potency [4] 9.35 µM

COc1ccc2c(OCc3nnc4ccc(-c5ccccc5)nn34)ccnc2c1
inactive: max response [1] -1.03% | outcome [1] | outcome [2] | outcome [3] | max response [4] -1.11% and 9.78% | max response [5] -4.81% and -9.25% | Potency [9] | outcome [6] | Potency [10] | Potency [11] | Potency [12] | Potency [7]

CC1(O)CC(c2nc(-c3ccc4ccc(-c5ccccc5)nc4c3)c3c(N)nccn23)C1 (centres undefined)
inactive: max response [1] -9.35% | max response [3] -1.26% | outcome [3] | Potency [9] | Potency [10]
active: Potency [1] 11.8 µM | Potency [2] 4.69 µM | Potency [5] 16.6 µM

CS(=O)(=O)c1ccc(-c2cnc(N)c(C(=O)Nc3ccccc3)n2)cc1
active: Potency [5] 14.8 µM and 5.17 µM
inactive: max response [1] -11% | outcome [1] | max response [3] -14.1% | outcome [3] | outcome [4] | Potency [9] | Potency [10] | Potency [11] | Potency [12]

COc1cc2c(Nc3ccc(NC(=O)c4ccccc4)cc3)ncnc2cc1OCCCN1CCOCC1
active: Potency [2] 23.1 µM | Potency [3] 7.31 µM | Potency [5] 14.6 µM
inactive: max response [1] 5% | max response [2] -7.34% | max response [4] -17.8% | Potency [10] | Potency [11] | Potency [7]

Cc1ccc(NC(=O)C2(c3ccc4c(c3)OC(F)(F)O4)CC2)nc1-c1cccc(C(=O)O)c1
inactive: max response [1] -5.91% | max response [3] -0.152% | outcome [4] | outcome [5] | outcome [6] | outcome [8]
active: Potency [1] 0.187 µM | Potency [3] 0.418 µM | Potency [4] 0.0526 µM | Potency [5] 0.0935 µM | Potency [10] 1.18 µM | Potency [7] 0.0264 µM

CN(C1CCc2c(c3ccccc3n2CC(=O)O)C1)S(=O)(=O)c1ccc(F)cc1 (centres undefined)
inactive: max response [1] 3.48% and -10.1% | outcome [1] | max response [2] -3% and -8.76% | outcome [2] | max response [3] -11.8% and -5.06% | outcome [3] | max response [4] 7.37% | outcome [4] | outcome [5] | Potency [9] | outcome [6] | Potency [10] | Potency [12] | outcome [8]

COc1ccc(-n2nc(C(N)=O)c3c2C(=O)N(c2ccc(N4CCCCC4=O)cc2)CC3)cc1
inactive: max response [1] -14% and -8.05% | max response [2] 2.24% | max response [3] -4.25% | outcome [3] | max response [4] 6.22% and -0.472% | max response [5] -1.07% and 4.24% | Potency [9] | Potency [10] | Potency [11] | Potency [12] | Potency [7]

CCCn1c(=O)c2[nH]c(-c3cnn(Cc4cccc(C(F)(F)F)c4)c3)nc2n(CC)c1=O
inactive: max response [1] -9.35% | outcome [2] | max response [3] -0.725% | outcome [3] | max response [4] 0.919% | outcome [4] | max response [5] 1.05% | outcome [5] | Potency [9] | outcome [6] | Potency [10] | Potency [12] | Potency [7] | outcome [8]

CC1COC2(CCN(c3nc(=O)c4cc(C(F)(F)F)cc([N+](=O)[O-])c4s3)CC2)O1 (centres undefined)
inactive: outcome [1] | max response [2] 2.26% | outcome [2] | max response [3] 0.136% | max response [4] 8.43% and -3.92% | outcome [5] | outcome [6] | Potency [10] | Potency [11] | Potency [12] | Potency [7] | outcome [8]
